Measurements taken from PMC5540273 (PLoS ONE, 2017).

Tests used:
Conditions in all cases: concentration: 1 μM, replicates: in singlicate; n = 1
[1] = tested on: AXL
[2] = tested on: T1, BIKE
T1 construct: gene BMP2K

[3] = tested on: BLK
[4] = tested on: BMPR1A
[5] = tested on: BMPR1B
[6] = tested on: BMPR2
[7] = tested on: BMX
[8] = tested on: BRAF
[9] = tested on: T2, BRK
T2 construct: gene PTK6

[10] = tested on: BRSK1
[11] = tested on: BRSK2
[12] = tested on: BTK
[13] = tested on: BUB1
[14] = tested on: CAMK1B
[15] = tested on: CAMK1D
[16] = tested on: CAMK1G
[17] = tested on: CAMK1
[18] = tested on: CAMK2A
[19] = tested on: CAMK2B
[20] = tested on: CAMK2D
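Also: KINOMEscan kinase panel screen.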

Structure (SMILES)	%Inh [1] [%]	%Inh [2] [%]	%Inh [3] [%]	%Inh [4] [%]	%Inh [5] [%]	%Inh [6] [%]	%Inh [7] [%]	%Inh [8] [%]	%Inh [9] [%]	%Inh [10] [%]	%Inh [11] [%]	%Inh [12] [%]	%Inh [13] [%]	%Inh [14] [%]	%Inh [15] [%]	%Inh [16] [%]	%Inh [17] [%]	%Inh [18] [%]	%Inh [19] [%]	%Inh [20] [%]
COc1cc(Nc2nccc(N3CCC(NC(=O)C(C)c4ccc(Cl)cc4)C3)n2)cc(OC)c1OC (centres unmarked) [GSK1379757]	13	40	28	0	0	4	1	0	11	0	0	0	48	0	9	0	22	0	0	0
COc1ccc(-c2cc3c(C)nc(N)nc3n([C@H]3CC[C@H](O)CC3)c2=O)cn1	0	0	0	40	0	0	0	0	0	0	0	0	0	0	0	0	0	0	0	0
CCS(=O)c1ccc(-c2coc3ccc(-c4nnc(C)o4)cc23)cc1 (centres unmarked)	0	0	3	0	6	15	18	0	0	0	11	18	0	5	23	2	20	0	3	0
COc1cc(Nc2nccc(N3CCC(NC(=O)C4COc5ccccc5O4)C3)n2)cc(OC)c1OC (centres unmarked) [GSK1379761]	17	57	16	0	0	26	16	0	2	9	0	53	53	25	8	8	21	8	0	9
O=C(Nc1ccc2c(c1)OCO2)NC1CCN(c2ccnc(NCc3ccc(F)cc3)n2)CC1 [GSK1379859]	2	7	43	0	0	0	3	0	4	0	0	0	7	0	16	0	16	0	0	7
Cl.NS(=O)(=O)c1cccc(Nc2cc(-c3ccc(F)cc3)n[nH]2)c1 [GW824645]	0	0	23	7	0	45	0	33	0	0	0	0	36	0	0	0	0	0	0	0
Cc1ccccc1COc1cc(-n2cnc3cc(Cl)ccc32)sc1C(N)=O [GW813349]	2	20	18	0	12	26	1	6	0	0	2	18	0	0	5	0	0	0	0	0
COC(=O)c1c(-c2ccccc2)c2cc(C)ccc2c(=O)n1Cc1ccccc1	0	0	0	0	0	0	19	79	0	0	0	0	0	0	19	12	21	0	0	0
COc1cc2ncn(-c3cc(OCc4ccncc4Br)c(C(N)=O)s3)c2cc1OC [GW854278]	30	39	11	8	6	13	10	2	6	25	20	0	0	0	0	7	0	37	46	17
Nc1ncnc2c1ncn2-c1ccc(Cl)cc1 [AH2635]	0	28	24	0	0	2	20	0	0	0	9	0	25	3	4	0	5	0	0	0
